For 45 compounds, ROS induction (% of piperlongumine) results are on record in PubChem BioAssay AID624156 (Broad Institute, 2012).

In all, about 46,000 compounds went through this assay and about 900 (2%) were called active. Inconclusive results (about 1%) are left out. Only a selection was taken, and actives are over-represented in it overall. A number with no mark means an inactive call. No stated cut-off is given here; in the data, active means ROS induction above about 79% (passing the limit was not always enough); inconclusive means no clear call, values can overlap the other calls.

This assay is described as follows: ROS inducers in U2OS cancer cells, primary screen, cell-based, H2DCF-DA fluorescence (AID 624156).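 Further: 0% = DMSO vehicle median and 100% = reference compound median.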 The note with it: at 10 µM, stronger effect = higher value.
As for `N#Cc1c(SCC(=O)Nc2ccccc2)ncc2cc3ccccc3nc12`, the ROS induction (% of piperlongumine) is 192% (active).

As to `C[C@H]1CN([C@@H](C)CO)C(=O)c2cc(NC(=O)Nc3ccccc3)ccc2O[C@@H]1CN(C)C(=O)Nc1ccccc1`, the ROS induction (% of piperlongumine) was -12.6%.

Regarding `CCOC(=O)c1nnn2c1nc(N1CCN(c3ccccc3)CC1)c1ccccc12`, the ROS induction (% of piperlongumine) is 155% (active).

Take `COc1ccc(CN(C)C[C@H]2Oc3ccc(NC(=O)Cc4ccccc4)cc3CC(=O)N([C@@H](C)CO)C[C@@H]2C)cc1`: the ROS induction (% of piperlongumine) was 65.1%.

As to `C[C@H]1CN([C@@H](C)CO)C(=O)c2cc(NC(=O)Cc3cn(C)c4ccccc34)ccc2O[C@H]1CN(C)Cc1ccc(Cl)c(Cl)c1`, the ROS induction (% of piperlongumine) is 4.82%.

With `Cc1ccc(S(=O)(=O)N(C)C[C@@H]2Oc3ccc(NC(=O)Cn4cnnn4)cc3CC(=O)N([C@H](C)CO)C[C@H]2C)cc1`, the ROS induction (% of piperlongumine) is 101% (active).

Regarding `O=C(N1CCCc2ccccc21)N1c2ccccc2Sc2ccccc21`, the ROS induction (% of piperlongumine) is -12.4%.

For `COC(=O)c1ccc(-c2ccco2)n1CC(=O)NC1CCCC1`, the ROS induction (% of piperlongumine) is -2.05%.

For the compound `Cn1c(COc2ccc(C(C)(C)c3ccccc3)cc2)n[nH]c1=S`, the ROS induction (% of piperlongumine) is -8.56%.

As to `C[C@H]1CN([C@@H](C)CO)C(=O)Cc2cc(NS(=O)(=O)c3cccs3)ccc2O[C@H]1CN(C)Cc1ccncc1`, the ROS induction (% of piperlongumine) was -8.79%.

Take `CC(C)C1Cc2c(sc3nc(SCC(=O)Nc4ccccc4)nc(N)c23)CO1` (stereo not given): the ROS induction (% of piperlongumine) was 44%.

As to `C[C@@H]1CN([C@H](C)CO)C(=O)c2cc(NC(=O)NC3CCCCC3)ccc2O[C@H]1CN(C)S(C)(=O)=O`, the ROS induction (% of piperlongumine) is -3.72%.

For the compound `C[C@H](CO)N1C[C@H](C)[C@H](CN(C)C(=O)Nc2ccc3c(c2)OCO3)Oc2ncc(Br)cc2C1=O`, the ROS induction (% of piperlongumine) was 2.65%.

For `C[C@H](CO)N1C[C@H](C)[C@@H](CN(C)Cc2ccc(C(=O)Nc3ccccc3N)cc2)Oc2c(NC(=O)C3CC3)cccc2C1=O`, the ROS induction (% of piperlongumine) was 101% (active).

Turning to `COC(=O)C1=C[C@@H](O)[C@@H](O)[C@H](O[C@@H]2O[C@H](CO)[C@@H](O)[C@H](O)[C@H]2OC(=O)/C=C/c2ccccc2)C1`, the ROS induction (% of piperlongumine) is -5.34%.

With `CCN(Cc1ccccc1)S(=O)(=O)c1cc(Cl)ccc1Cl`, the ROS induction (% of piperlongumine) is 29.9%.

Consider `O=C(CCCn1c(=O)c2cccn2c2ccccc21)N1CCCCC1`, for which the ROS induction (% of piperlongumine) was -0.17%.

As to `C[C@@H]1CN([C@H](C)CO)C(=O)Cc2cc(NC(=O)Cn3cnnn3)ccc2O[C@@H]1CN(C)S(=O)(=O)c1ccc(F)cc1`, the ROS induction (% of piperlongumine) is 3.99%.

Turning to `O=C1O[C@H](c2ccccc2)[C@H](c2ccccc2)N2[C@H]1[C@@H](C(=O)N1CCN(c3ncccn3)CC1)[C@]1(C(=O)Nc3ccccc31)[C@H]2c1ccc(OCCO)cc1`, the ROS induction (% of piperlongumine) is 69.8%.

In the case of `CC(C)c1ccc(N2C(=O)CSCC2(C(=O)NC2CCCCC2)c2ccc(Cl)cc2)cc1` (stereo not given), the ROS induction (% of piperlongumine) is -3.88%.

Regarding `COC(=O)c1ccccc1NC(=O)CSc1n[nH]c(-c2ccncc2)n1`, the ROS induction (% of piperlongumine) was -0.326%.

On to `Cc1ccc2nc(Nc3ccccc3)cc(C)c2c1`, for which the ROS induction (% of piperlongumine) is 178% (active).

In the case of `c1ccc(Cn2c3ccccc3c3nnc(SCc4ccc5nonc5c4)nc32)cc1`, the ROS induction (% of piperlongumine) was 21.9%.

On to `COc1ccc(C)cc1S(=O)(=O)N1CCN(C)CC1`, for which the ROS induction (% of piperlongumine) is -20.4%.

`O=c1c2ccccc2nc(SCc2cccc(F)c2)n1C1CC1`: the ROS induction (% of piperlongumine) was 17.8%.

As to `C[C@H]1CN([C@@H](C)CO)C(=O)c2cc(NC(=O)Cc3cn(C)c4ccccc34)ccc2O[C@@H]1CN(C)Cc1ccc(Cl)c(Cl)c1`, the ROS induction (% of piperlongumine) is 118% (active).

As for `C[C@@H]1CN([C@@H](C)CO)C(=O)c2cc(NC(=O)Cc3ccccc3)ccc2O[C@H]1CN(C)Cc1ccc(Cl)c(Cl)c1`, the ROS induction (% of piperlongumine) was 44.7%.

As to `C[C@@H]1CN([C@H](C)CO)C(=O)Cc2cc(NC(=O)Cc3ccccc3)ccc2O[C@H]1CN(C)Cc1ccc(Oc2ccccc2)cc1`, the ROS induction (% of piperlongumine) is 58.8%.

For `CC1C=CCC2C(=O)N(c3cccc(Cl)c3)C(=O)C12` (stereo not given), the ROS induction (% of piperlongumine) is -5.69%.

For `Cc1cc(-c2cccs2)c2c(N)c(C(=O)c3ccccc3)sc2n1`, the ROS induction (% of piperlongumine) was 95.7% (active).

`Cc1ccc(-n2c(SCC(=O)Nc3cccc(C)c3C)nc3ccccc3c2=O)cc1`: the ROS induction (% of piperlongumine) was -0.837%.

For `O=S(=O)(NCc1csc(-c2cccnc2)n1)c1ccc2c(c1)CCCC2`, the ROS induction (% of piperlongumine) is 5.59%.

As to `Cc1cccc(N2CCN(C(=O)CCn3c(=S)[nH]c4cc5c(cc4c3=O)OCO5)CC2)c1C`, the ROS induction (% of piperlongumine) was 8.61%.

For `CC(=O)Nc1ccc(NC(=O)COc2ccccc2C(=O)Nc2cccc(Cl)c2Cl)cc1`, the ROS induction (% of piperlongumine) was -10%.

For the compound `COCCOC(=O)N1C(=O)[C@@]2(c3cc(C#CCC(C(=O)OC)C(=O)OC)ccc31)[C@H](c1ccc(OCCO)cc1)N1[C@H](c3ccccc3)[C@H](c3ccccc3)OC(=O)[C@H]1[C@@H]2C(N)=O`, the ROS induction (% of piperlongumine) was 166% (active).

Regarding `C=CCn1c2ccccc2c2nnc(SCC(=O)N3c4ccccc4Sc4ccccc43)nc21`, the ROS induction (% of piperlongumine) is 11.2%.

As for `CC1=C(C(=O)OC(C)C)C(c2cn(-c3ccccc3)nc2-c2ccc(OC(C)C)cc2)NC(=O)N1` (stereo not given), the ROS induction (% of piperlongumine) is -3.28%.

`COc1ccc(NC(=S)NCC(c2ccccc2)c2c[nH]c3ccccc23)cc1` (stereo not given): the ROS induction (% of piperlongumine) is 4.82%.

On to `COc1ccc(NC(=O)N(C)C[C@@H]2Oc3ncc(-c4cccc(OC)c4)cc3C(=O)N([C@H](C)CO)C[C@@H]2C)cc1`, for which the ROS induction (% of piperlongumine) is 69.6%.

For `CC[N+]1=C(C)C(C)(C)c2cc(-c3ccccc3)ccc21`, the ROS induction (% of piperlongumine) was 52.6%.

Consider `O=C(CSc1n[nH]c(-c2ccncc2)n1)Nc1ccccc1F`, for which the ROS induction (% of piperlongumine) is -7%.

As for `CC(C)NC(=O)N(C)C[C@H]1Oc2ccc(NS(=O)(=O)c3cn(C)cn3)cc2CC(=O)N([C@@H](C)CO)C[C@H]1C`, the ROS induction (% of piperlongumine) was 1.5%.

As to `Cc1c(S(=O)(=O)Nc2ccc(Cl)cc2)sc2ccc(Cl)cc12`, the ROS induction (% of piperlongumine) is -12.9%.

`C[C@@H]1CN([C@@H](C)CO)C(=O)c2cccc(NC(=O)C3CC3)c2O[C@@H]1CN(C)Cc1ccccc1`: the ROS induction (% of piperlongumine) was -2.71%.

On to `C=CC[C@]1(C(=O)NCC(O)CO)N=C(c2ccc(OCCCO)cc2)O[C@H]1c1ccccc1` (stereo not given in full), for which the ROS induction (% of piperlongumine) is 30.5%.
